In PubChem BioAssay AID1963322 (National Center for Advancing Translational Sciences (NCATS), 2024):
Records with an inconclusive call do not appear. Unmarked numbers belong to inactive results. Active and inactive are the calls of the source. Calls come from the whole dose curve.

target: cAMP-dependent protein kinase catalytic subunit alpha (Homo sapiens) (UniProt P17612); assay: Protein Kinase A (PKA-HiBiT) SDR gain of signal screen; conditions: PKA-HiBiT structural dynamics response (SDR), luminescence gain of signal; series mostly up to 32.9 µM; activity change, positive = signal gain: at the top concentration
Text: National Center for Advancing Translational Sciences (NCATS),
National Institute of Health (NIH), Maryland
Discovery and optimization of novel protein-binding ligands underlies many of the methods and applications of biology, drug discovery, clinical diagnostics, and environmental toxicology. Assays for detecting the interaction of, for example, a molecule with a macromolecular target also referred to here as the target of interest (TOI) is dependent on a compatible output technology. Depending on the nature and knowledge surrounding the TOI, whether a receptor, enzyme, regulatory subunit or scaffold, or a sequence-defined nucleic acid folded into a complex tertiary structure, assay strategies can vary widely.
Here we exploit ligand-biased changes in the structural dynamics of the target protein to control reporter alpha complementation allowing a non-competitive, non-functional, non-separation measure of ligand-target interaction.
Using a chemical library of >1,200 compounds enriched for scaffolds known to be associated with the inhibition of firefly luciferase (FLuc) activity (PubChem AIDs 2309) we first illustrate and compare the Structural Dynamics Response (SDR) assay vs. the standard functional FLuc enzyme assay (2). Secondly, we show the specificity and sensitivity of the SDR for the Abelson tyrosine kinase (ABL1) compared to the serine/threonine protein kinase A, using an enriched chemical library of 128 compounds selected, in part, for activity annotated with ABL1 kinase activity using the Pharos database (3).
(1) A. S. Dixon et al., NanoLuc Complementation Reporter Optimized for Accurate Measurement of Protein Interactions in Cells. ACS Chem Biol 11, 400-408 (2016).
Chemistry & Biology, 19, 1060 - 1072 (2012).
(3) K. J. Kelleher et al., Pharos 2023: an integrated resource for the understudied human proteome. Nucleic Acids Res 51, D1405-D1416 (2023).
PROTOCOL TABLE (as described by Inglese J, Shamu CE and Guy RK. 2007)
SEQUENCE No. (e.g., 1, 2, 3, etc.); […] (e.g., C. elegans, Compounds, Incubation, Read, etc.); VALUE and DESCRIPTION.
1. Reagent. Dispense 4 uL PKA-N-HiBiT enzyme per well at a final enzyme concentration of 10 nM in buffer into columns 2-48 of four replicate Greiner 1536-well white,solid bottom high base, medium plates per assay. Dispense respective buffer without enzyme at 4 uL/well in column 1 of assay plates using BioRaptr 2.
2. Compounds. Library compounds added at 23 nL/well by pin transfer. DMSO neutral control and H-89 positive control added at 25 nL/well, transfer by Mosquito dispenser.
3. Incubation. Incubate enzyme and compounds at room temperature for 30 min, protect from light.
4. Reagent. (SDR assay) Add 3 uL/well of Nano-Glo HiBiT reagent (Promega) to assay plates.
5. Incubation. (SDR assay) Incubate enzyme solution HiBiT reagent at room temperature for 10 min, protected from light.
6. Detector. (SDR assay) Luminescence measured using CCD-based camera (ViewLux) with settings as follows: Exposure, 1 sec; Gain, High; Speed, Slow; Binning, 2X.

First: O=[N+]([O-])O[C@H]1CO[C@H]2[C@@H]1OC[C@H]2O[N+](=O)[O-]
Second: N#Cc1cn([C@@H]2O[C@H](CO)[C@H](O)[C@@H]2O)c2ncnc(N)c12
The “activity change, positive = signal gain” value of the first is higher: 4.6% for the first, 0.291% for the second.

Compared with `C/C(O)=C(\C#N)C(=O)Nc1cc(Br)ccc1Br`, `CCNC(=O)C[C@@H]1N=C(c2ccc(Cl)cc2)c2cc(OC)ccc2-n2c(C)nnc21` is higher in “activity change, positive = signal gain” value: -82.4% for the first, 4.6% for the second.

For `O=C(NCCCNc1nc(Nc2ccc(N3CCOCC3)cc2)ncc1C1CC1)C1CCC1`, the “activity change, positive = signal gain” value was -1.76%.

`Cc1[nH]nc2ccc(-c3cncc(OC[C@@H](N)Cc4c[nH]c5ccccc45)c3)cc12` was tested, and the Potency was 197 nM (active).
